From PubChem
Rows were chosen to be rich in hits. Some 7.6% of all compounds tested hit in one or more screens of this group.
Cy5 interf NS3h = enhances or quenches Cy5 fluorescence in NS3h assay. 6% of 16,000 active. fluorescence interference ratio at 100 µM. AID 720488. Cy5-dT15 DNA with NS3h, fluorescence interference; actives lie on both sides; signal over control mean, under 1 quenches;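 active means compound fluorescence over control fluorescence at most 0.8, a quencher, or at least a set upper limit, an enhancer; inactive means ratio between 0.8 and the set upper limit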
NS3h inh CB = blocks HCV NS3 helicase binding to DNA; inhibition, % at 100 µM; NS3h Cy5-dT15 DNA binding, fluorescence polarization; AID 687043; 1.6% of 16,000 active;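 active means inhibition above the average over every tested compound plus 3 SD, cut at about 40% in these data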
HCV NS3h conf = confirmation of hepatitis C virus NS3 helicase inhibitors; shares compounds with NS3h inh CB; NS3h binding to Cy5-dT15 DNA, fluorescence polarization; inhibition, % at 100 µM; 20% of 240 active; AID 720485;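 active means percent inhibition of 50% or more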
SSB FP counter = counter-screen for HCV NS3 helicase inhibitors: E. coli SSB binding; inhibition, % at 100 µM; E. coli SSB binding Cy5-dT15, fluorescence polarization; AID 720486; 40% of 240 active; shares compounds with NS3h inh CB;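 active means inhibition of at least 50%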;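 further: displacers lower Cy5 polarization so higher inhibition means more SSB displaced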
Target sequence (P0AGE0 whole entry, looked up): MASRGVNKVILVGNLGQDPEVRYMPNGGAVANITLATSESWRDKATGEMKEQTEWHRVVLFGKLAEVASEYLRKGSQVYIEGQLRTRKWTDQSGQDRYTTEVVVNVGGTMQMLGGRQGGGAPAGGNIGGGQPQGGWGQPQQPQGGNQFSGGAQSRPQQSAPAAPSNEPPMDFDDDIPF
Cy5 SSB interf = Cy5 fluorescence interference in NS3h counter-screen. shares compounds with NS3h inh CB. Cy5-dT15/E. coli SSB fluorescence interference; actives lie on both sides. fluorescence interference ratio at 100 µM. 8% of 240 active. AID 720487;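 active means fluorescence interference ratio at or above 1.2, signal boosting, or at or below 0.8, signal quenching; inactive means ratio between 0.8 and 1.2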
Cy5 interf conf = confirmation counter-screen for HCV NS3 helicase inhibitors: fluorescence interference; shares compounds with NS3h inh CB; Cy5-dT15 DNA/NS3h fluorescence interference counterscreen; fluorescence interference ratio at 100 µM, hits read low; 44% of 240 active;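 active means fluorescence interference ratio at or below 0.8 quencher or at or above a set limitenhancer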
Hits are given with their value; – = inactive; ! = repeats disagree.

SMILES | Cy5 interf NS3h | NS3h inh CB | others
COc1ccc(O)c(CN2CCN(Cc3ccc(Br)cc3)CC2)c1 | – | –
O=C1NC(=O)N(c2ccc(Cl)cc2)C(=O)/C1=C\c1cc(Br)cc(Cl)c1O | – | –
O=C1NC(=S)NC(=O)C1CCCC=C(Cl)Cl | – | – | HCV NS3h conf=–;SSB FP counter=–;Cy5 SSB interf=–;Cy5 interf conf=–
COC(=O)c1[nH]cnc1C(=O)Nc1ccc(Cl)cc1C(=O)c1ccccc1 | 0.72! | –
Cc1ccc(C=C2C(=O)NC(=O)NC2=O)cc1[N+](=O)[O-] | – | –
Cc1ccc(C=C2C(=O)NC(=S)N(c3ccccc3F)C2=O)s1 | – | 42
Cc1ccc(C)c(COc2cc(C)cc3oc(=O)c4c(c23)CCC4)c1 | – | –
N#CC1=C(N)Oc2c(c(=O)oc3ccccc23)C1c1cccc([N+](=O)[O-])c1 (stereo not given) | – | –
O=C1NC(=S)NC(=O)C1=Cc1ccc(OCc2ccccc2)c(OCc2ccccc2)c1 | – | –
O=C1NC(=O)N(c2ccccc2F)C(=O)/C1=C/c1ccc(-c2cc(C(=O)O)ccc2Cl)o1 | – | – | HCV NS3h conf=92;SSB FP counter=–;Cy5 SSB interf=–;Cy5 interf conf=–
COc1ccccc1CNCCc1ccc(Cl)cc1 | – | –
CCCCC1(C)NCCN2C(=O)CSC21 (stereo not given) | – | –
O=C1NC(=S)N(c2ccccc2)C(=O)/C1=C/c1ccco1 | – | 94 | HCV NS3h conf=63;SSB FP counter=100;Cy5 SSB interf=–;Cy5 interf conf=0.71
COC(=O)N1[C@H](c2ccccc2)[C@@H]1c1ccccc1 | 0.68 | –
Cc1cccc(N2C(=O)/C(=C/c3ccc(OCc4cccc(C(=O)O)c4)cc3)C(=O)NC2=S)c1 | – | –
O=C(Cn1c[n+]([N-][N+](=O)[O-])cn1)N1CCN(C(=O)Cn2c[n+]([N-][N+](=O)[O-])cn2)CC1 | – | –
O=[N+]([O-])c1ccc(NCCOc2cccc3ccccc23)c2ncccc12 | 0.75 | –
CCC1(c2ccccc2)C(=O)NC(=O)N(C(=O)c2cccc(F)c2)C1=O (stereo not given) | – | –
CCN1C(=O)C(=Cc2ccc(N(CC)CC)cc2)C(=O)N(CC)C1=S | 2 | 55 | HCV NS3h conf=–;SSB FP counter=–;Cy5 SSB interf=–;Cy5 interf conf=1.4
CC(C)OC(NC(=O)c1ccco1)C(Cl)(Cl)Cl (stereo not given) | – | –
O=C1/C(=C/c2ccccn2)N2CCC1CC2 | – | –
O=C(NC(O)C(Cl)(Cl)Cl)C1CC=CCC1 (stereo not given) | – | –
Cc1cc(C=C2C(=O)NC(=O)NC2=O)c(C)n1-c1cccnc1 | – | 47 | HCV NS3h conf=–;SSB FP counter=–;Cy5 SSB interf=–;Cy5 interf conf=0.76
CN1CCN(c2ccc([N+](=O)[O-])c(NC3CC3)c2)CC1 | – | –
COc1ccccc1N1C(=O)NC(=O)/C(=C\c2ccc(O)cc2)C1=O | – | –
SMILES | Cy5 interf NS3h | NS3h inh CB | others
O=S(=O)(c1cc(Cl)c(O)c(Cl)c1)c1cc(Cl)c(O)c(Cl)c1 | – | –
CCC1(CCC(C)C)C(=O)NC(=O)N(C(=O)c2ccc(F)cc2)C1=O (stereo not given) | – | –
O=C1NC(=O)N(c2ccc(Br)cc2)C(=O)/C1=C/C=C/c1ccccc1 | – | –
Cc1cc(-c2ccc(C=C3C(=O)NC(=O)NC3=O)o2)ccc1[N+](=O)[O-] | 0.76 | –
COc1ccc(C=C(C#N)C#N)cc1O | – | –
COc1ccc2[nH]cc(CCN)c2c1 | 0.76 | –
COc1ccc(C=C2C(=O)NC(=O)NC2=O)cc1OCc1ccc(Cl)cc1Cl | 0.61 | –
Cc1ccc(C)n1-c1ccc(N2CCNCC2)c([N+](=O)[O-])c1 | 0.32 | –
O=C1NC(=O)C(=Cc2ccc(-c3cc([N+](=O)[O-])ccc3O)o2)C(=O)N1 | 1.7 | 185 | HCV NS3h conf=100;SSB FP counter=100;Cy5 SSB interf=–;Cy5 interf conf=–
O=C1NC(=O)N(c2ccc(Cl)cc2)C(=O)/C1=C/c1ccccc1 | – | –
COc1cccc(CN2CCN(C(=O)Cc3ccccc3)CC2)c1OC | – | –
O=C(CN1CCCC1=O)NCc1ccccc1 | – | –
Nc1ccc(Oc2ccc(N)c(N)c2)cc1N | – | –
COc1ccccc1C1(CCNCc2ccc(N(C)C)cc2)CCOC(C)(C)C1 (stereo not given) | – | –
